From the supplement of paper PMC10646978
± gives the standard deviation.

The molecules below were run on RAW-Dual (murine macrophage reporter line) (assay: NF-kB reporter (SEAP) activity fold change vs agonist alone; higher = enhanced NF-kB activity). Settings: modulator concentration 10 µM; agonist: MPLA […].
Summary of the method: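 RAW-Dual murine macrophage reporter cells were seeded at 50 000 per well in 384-well plates and pre-incubated 1 hour at 37 °C with compound pin-transferred to 10 μM final. After 1 hour, a PRR agonist was added and cells incubated overnight. Supernatant NF-κB (SEAP, QUANTI-Blue, 620 nm absorbance) and IRF (Lucia luciferase, QUANTI-Luc, luminescence) signals were divided by the mean agonist-only control on the same plate to give fold change. Two replicate plates were averaged, with errors by propagation.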

SMILES	NF-kB reporter
Cc1ccccc1CNC(=O)CN(c1cccc(C(F)(F)F)c1)S(C)(=O)=O	1.03 ± 0.041
COc1ccc(CCC(=O)NCc2nc(N(C)C)nc(N3CCCCC3)n2)cc1	0.881 ± 0.033
CCOC(=O)CN1CCOCCOCCN(CC(=O)OCC)CCOCCOCC1	0.957 ± 0.067
CN(C)C(CNC(=O)NCc1ccc(F)cc1)c1ccc2c(c1)CCO2 (stereo not given)	1.04 ± 0.055
CC(=O)c1ccc(Nc2ncnc(Nc3ccc(C(C)=O)cc3)c2[N+](=O)[O-])cc1	0.939 ± 0.045
CCCCCCc1ccc(O)cc1O	0.874 ± 0.058
COc1ccc(C(=O)CSc2nnc(NC(=O)C3CC(=O)N(c4cccc(OC)c4)C3)s2)cc1 (stereo not given)	1.23 ± 0.13
COC(=O)C1=CN(CC2CCCO2)C=C(C(=O)OC)C1c1cccc(Cl)c1 (stereo not given)	0.83 ± 0.072
O=C(C=Cc1ccc(Br)cc1)c1c(-c2ccccc2)c2cc(Cl)ccc2[nH]c1=O	1.03 ± 0.099
CCOCCn1c(N2CCCN(C)CC2)nc2ccccc21 [Prestw-1274]	1.03 ± 0.08
Cc1cccc(-c2cc3nc(C)c(Cl)c(O)n3n2)c1	0.948 ± 0.025
COc1cc2c(cc1OC)C1Cc3ccc(OC)c(OC)c3CN1CC2 (stereo not given)	0.949 ± 0.067
CN1CCN(c2ccc(C(=O)Nc3n[nH]c4ccc(Cc5cc(F)cc(F)c5)cc34)c(NC3CCOCC3)c2)CC1	1.87 ± 0.11
CCCCCc1ccc(-c2ccc(-c3noc(-c4ccc(CCCC)cc4)n3)cc2)cc1	0.914 ± 0.086
O=C(CCn1c(=O)oc2ccccc21)Nc1ccccc1	0.881 ± 0.08
COc1cc2c(cc1OC)C(=O)C(CC1CCN(Cc3ccccc3)CC1)C2.Cl (stereo not given)	1.46 ± 0.14
CC(C)NC(=O)CCn1c(=O)c2cc(Cl)ccc2n2c(SCc3ccc(F)cc3)nnc12	1.1 ± 0.06
CC(Oc1cccc(Cl)c1)C(=O)Nc1nncs1 (stereo not given)	0.967 ± 0.058
COc1ccc(CNc2nc(N3CCC[C@H]3CO)ncc2C(=O)NCc2ncccn2)cc1Cl	0.771 ± 0.043
COC(=O)c1ccc(CSc2ccc3nnc(-c4cccc(F)c4)n3n2)o1	1.03 ± 0.062

SMILES	NF-kB reporter
CC(=NN1CCN(Cc2cccc3ccccc23)CC1)c1ccc(Br)cc1	1.08 ± 0.044
CCN1CCN(CC(O)COc2ccc(C(C)(C)C)cc2C(C)(C)C)CC1.Cl.Cl (stereo not given)	2.1 ± 0.29
COC(C(=O)NNC(=O)c1ccccc1Cl)c1ccccc1 (stereo not given)	1.11 ± 0.1
CCN(CC)c1ccc(C=Nc2c(C)cc(C)cc2C)cc1	0.959 ± 0.054
CN1CCN(C2CC(=O)N(c3ccc(N4CCOCC4)cc3)C2=O)CC1 (stereo not given)	0.864 ± 0.065
O=c1[nH]c(NN=Cc2c3ccccc3cc3ccccc23)nc2ccccc12	0.971 ± 0.066
CCOc1ccccc1OCCCCOc1cccc(Cl)c1	0.951 ± 0.084
CCCOc1cccc(C=C2N=C(c3ccc(Cl)c([N+](=O)[O-])c3)OC2=O)c1	0.912 ± 0.055
Cc1[nH]c2ccccc2c1CCNCc1ccc(/C=C/C(=O)NO)cc1	2.77 ± 0.17
COc1ccc(CN(CCN(C)C)c2ccccn2)cc1.O=C(O)C=CC(=O)O	1.01 ± 0.021
CC1(C)OC[C@@H](COC(=O)CCc2ccc(OC[C@@H](O)CNCCNC(=O)N3CCOCC3)cc2)O1.Cl	0.987 ± 0.023
Cl.Nc1c2c(nc3ccccc13)CCCC2	0.918 ± 0.06
Br.Cc1ccc(Sc2ccccc2N2CCNCC2)c(C)c1	1.78 ± 0.15
O=c1oc2cc(O)ccc2c2ccccc12	1.06 ± 0.038
COC(=O)C1=C(C)N(C)C(C)=C(C(=O)OC)C1c1ccc(-c2ccccc2)cc1	0.939 ± 0.06
Oc1ccc(C=Cc2cc(O)cc(O)c2)cc1	1.23 ± 0.029
CCCCc1c(C)nc(NN=C(C)c2cccc([N+](=O)[O-])c2)nc1O	1.11 ± 0.1
O=[N+]([O-])c1ccc(Nc2ccccc2O)c2nonc12	1.7 ± 0.099
CC(=O)Nc1cc2nc3ccccc3nc2cc1NC(C)=O	0.955 ± 0.041
O=C(O)CCC(=O)Nc1ccc(Br)cc1C(=O)c1ccc(Cl)cc1	0.951 ± 0.066
